# Assay results reported in PubChem BioAssay (Tox21).
# Inconclusive results are not listed. Where a call stands in place of a potency, no number is given. Some compounds were tested as several samples or in several runs, with calls that do not always agree. Activity calls are given as the source filed them. Calls come from the whole dose curve; as a rule, active = well fitted activation curve with a large enough effect in the repeat runs; inconclusive = weak or mixed curves, or effect the other way; inactive = no such curve, though single readings can be large or run the other way.
# Assay: qHTS assay to identify small molecule agonists of the retinoic acid receptor (RAR) signaling pathway (AID 1159553)
# Settings: C3RL4 RARE luciferase reporter, agonist, 6 h; activation: at 73.3 µM (top of the series) unless noted
# From the text: National Center for Advancing Translational Sciences [NCATS] NIH Chemical Genomics Center [NCGC] U.S. Environmental Protection Agency [EPA] National Institutes of Environmental Health Sciences [NIEHS] National Toxicology Program [NTP] Assay overview: All-trans Retinoic acid (atRA) is the potent natural metabolite of retinol and plays an important role in normal embryonic development and maintenance of cellular phenotype in adult animals. atRA is the activating ligand for the retinoic acid receptors (RARs) which form heterodimers with retinoid X receptors (RXRs) on the retinoic acid response element (RARE). Through activation of the RAR/RXRs nuclear receptors, atRA regulates the transcription of a large number of protein-coding genes and regulatory RNAs. Intracellular levels of atRA are controlled by the retinol signaling pathway (RSP) that regulates the biosynthesis and catabolism of atRA to maintain physiological levels. Chemicals that interfere with the RSP can cause abnormal intracellular levels of atRA and therefore are potential developmental toxicants. To assess compounds for the potential adverse effect on embryonic development through interfering with retinol signaling, a cell-based RARE luciferase reporter gene assay was used. C3RL4 cell line (OARSA/CFSAN/FDA, Laurel, MD) was used to screen Tox21 10K compound library for identifying activators of the RSP.
# Assay Protocol Summary: C3RL4 cells were seeded at 1,000/well in 5 uL of assay medium into white solid 1,536-well tissue culture plates (Greiner Bio-One North America Inc. Monroe, NC) using a Multidrop Combi (Thermo Scientific, Waltham, MA) dispenser. After incubation at 37 C and 5% CO2 for an overnight, 23 nL of compounds dissolved in DMSO, positive control or DMSO only were transferred by a Pintool station (Kalypsys, San Diego, CA). After 6 hr incubation at 37 C and 5% CO2, 5 uL of Amplite Luciferase reagent (AAT Bioquest Inc. Sunnyvale, CA) was added to each assay plate using a Flying Reagent Dispenser (FRD) (Aurora Discovery, San Diego, CA). Luminescence was quantified on a ViewLux plate reader (PerkinElmer, Waltham, MA) after 30 min incubation at room temperature.
# Potency is the fitted concentration of half-maximal effect.
row,SMILES,Potency
1,C[n+]1ccn(CCO)c1,inactive
2,O=c1n(CCCN2CCN(c3cccc(Cl)c3)CC2)nc2ccccn12,inactive
3,Cc1ccc([N+](=O)[O-])cc1N,inactive
4,C=CC(=O)NCOCCCC,inactive
5,Cc1cc(CC(=O)O)n(C)c1C(=O)c1ccc(Cl)cc1,inactive
6,CC/C=C(\C(=O)N[C@@H]1C(=O)N2C(C(=O)OCOC(=O)C(C)(C)C)=C(COC(N)=O)CS[C@H]12)c1csc(N)n1,inactive
7,Cc1ccc(C(C)C)cc1,inactive
8,CC1(C)[C@@H](O[C@H]2O[C@H](C(=O)O)[C@@H](O)[C@H](O)[C@H]2O[C@@H]2O[C@H](C(=O)O)[C@@H](O)[C@H](O)[C@H]2O)CC[C@]2(C)[C@H]3C(=O)C=C4[C@@H]5C[C@@](C)(C(=O)O)CC[C@]5(C)CC[C@@]4(C)[C@]3(C)CC[C@@H]12,inactive
9,Nc1cccc(N)n1,inactive
10,COc1ccccc1[N+](=O)[O-],inactive
11,OCC(O)CS (stereo not given),inactive
12,N#CCC(=O)O,inactive
13,CCCOC(=O)NCCCN(C)C,inactive
14,COc1ccc2cc3[n+](cc2c1OC)CCc1cc2c(cc1-3)OCO2,inactive
15,Oc1ccc(Cc2ccccc2O)cc1,inactive
16,O=Cc1ccc(CO)o1,inactive
17,O=C1C(N(CO)C(=O)NCO)N(CO)C(=O)N1CO (stereo not given),inactive
18,Brc1ccc(Oc2ccc(Br)cc2)cc1,inactive
19,CN1Cc2c(N)cccc2C(c2ccccc2)C1 (stereo not given),inactive
20,CCCCC(CC)COC(=O)c1ccc(C(=O)OCC(CC)CCCC)cc1 (stereo not given),inactive

row,SMILES,Potency
1,CCCCCC(C)=O,inactive
2,Cc1ccncc1,inactive
3,O=c1c(O)c(-c2ccc(O)c(O)c2)oc2cc(O)cc(O)c12,61.2 µM (active)
4,Nc1nc(N)c2nc(-c3ccccc3)c(N)nc2n1,17.4 µM (active) and inactive
5,OCCOCCOCCOCCOCCO,inactive
6,CC(=O)OC/C=C(\C)CCC=C(C)C,inactive
7,Cc1cc(C)c(O)c(C)c1,inactive
8,CC(=O)OC(C)(C)C1CC=C(C)CC1 (stereo not given),inactive
9,COCN(COC)c1nc(N(COC)COC)nc(N(COC)COC)n1,inactive
10,CC(COCC(C)OC(=O)c1ccccc1)OC(=O)c1ccccc1 (stereo not given),inactive
11,CC(=O)OCCC(C)C,inactive
12,CCOC(=O)c1ccc(O)cc1,inactive
13,CCOC(=O)CC(=O)OCC,inactive
14,CC(C=O)Cc1ccc(C(C)(C)C)cc1 (stereo not given),inactive
15,CC(=O)c1nccs1,inactive
16,OB(O)O,inactive
17,CCCCCCCCCCCC(=O)N(C)CC(=O)O,inactive
18,C[Si](C)(C)N[Si](C)(C)C,inactive
19,COc1cc(NC(=O)CC(C)=O)c(OC)cc1Cl,inactive
20,COc1c2ccoc2cc2oc(=O)ccc12,inactive
